CD40 NFkB inh: CD40 pathway inhibition in BL2 cells; BL2 NF-kB luciferase reporter, CD40L-induced, 4 h; inhibition, % at 10 µM; 0.94% of 83,000 active; AID 1053188;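 active means mean inhibition of at least 50% with a set share of replicates also reaching that level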;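 further: 0% = neutral control wells and 100% = IKK inhibitor VII at 50 µM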
Starred values were filed as active, the others as inactive; ! = repeats disagree; [ ] = remark or other dose. Many of the other results were omitted from the sample, so hits are more common in it than they were.

SMILES	CD40 NFkB inh
O=C(c1ccccc1F)N1C[C@@H]2[C@H](c3ccccc31)[C@H](CO)N2C(=O)c1ccc(F)cc1	2[25 µM]
Cn1cnc([N+](=O)[O-])c1Sc1ccncn1	5
COc1ccc(S(=O)(=O)Nc2ccc3c(c2)C(=O)N([C@H](C)CO)C[C@H](C)[C@H](CN(C)Cc2ccc(C(F)(F)F)cc2)OCCCC[C@@H](C)O3)cc1	30[25 µM]
COc1ccc(S(=O)(=O)N(C)C[C@@H]2OCc3cn(nn3)CCCC(=O)N([C@H](C)CO)C[C@@H]2C)cc1	1[25 µM]
N#C[C@@H]1[C@@H](c2ccccc2-c2ccccc2)[C@@H](CO)N1C(=O)NC1CCCC1	53*[25 µM]
C[C@@H]1CN([C@@H](C)CO)C(=O)c2c(c3ccccc3n2C)-c2ccccc2CO[C@H]1CN(C)Cc1ccc(O)cc1	-3
CC(=NNC(=S)N1CC2CCC(CC2)C1)c1cccc(C)n1	-20
O=C(C1CCCC1)N1C[C@@H]2N[C@H](C1)C2c1ccc(-c2cccc(F)c2)cc1 (stereo partly specified)	8
CN(C)CC(=O)N1[C@@H](CO)[C@H](c2ccccc2)C12CN(C(=O)c1ccc(F)cc1)C2	-1[25 µM]
O=C(Nc1ccc(F)cc1)N1[C@@H](CO)[C@@H]2c3ccccc3NC[C@@H]21	-9[25 µM]
CC(=O)Nc1cccc2c1O[C@@H](CN(C)S(C)(=O)=O)[C@@H](C)CN(C)C2=O	10
CCCNC(=O)[C@@H]1[C@@H](CO)[C@@H]2Cn3c(ccc(-c4ccncc4)c3=O)[C@H]1N2Cc1ccccc1F	2[25 µM]
O=C(C1CC1)N1C[C@H]2[C@@H](c3ccccc31)[C@H](CO)N2Cc1ccccc1Cl	6
CSc1ncc(Cl)c(C(=O)Nc2nnc(SC)s2)n1	-2
COCC(C)n1c(C)cc(C(=O)COC(=O)c2cccn2C)c1C (stereo unspecified)	52*
C[C@H](CO)N1C[C@H](C)[C@H](CN(C)Cc2ccc(Oc3ccccc3)cc2)OCc2ccccc2-c2ccccc2C1=O	57*[25 µM]
CCC(=O)N1CC2(C1)[C@@H](c1ccc(-c3ccc(F)cc3)cc1)[C@H](CO)N2C(C)=O	-11[25 µM]
OCCOCCN1CCN(C(c2ccccc2)c2ccc(Cl)cc2)CC1 (stereo unspecified)	16
C[C@@H]1CN([C@H](C)CO)C(=O)c2c(c3ccccc3n2C)-c2ccccc2CO[C@H]1CN(C)S(=O)(=O)c1cccc(F)c1	2
CSc1nsc(SC)c1C(N)=O	78*
CN1c2ccc(-c3cccc(C#N)c3)cc2[C@H]2[C@H](CCN2C(=O)C2CC2)[C@@H]1CO	-16
Cc1cc(C)c2c(c1)SC1=NC(c3ccccc3)(C(F)(F)F)NC(=O)N12 (stereo unspecified)	50*
COc1ccc(C#Cc2ccc([C@@H]3[C@H](CO)N4CCCCN(C)C[C@@H]34)cc2)cc1	-52[25 µM]
C[C@@H]1CN([C@@H](C)CO)C(=O)c2ccccc2-c2ccccc2CO[C@@H]1CN(C)Cc1ccc(C(F)(F)F)cc1	3
CCC(=O)N1[C@H](CO)[C@H](c2ccc(-c3ccccc3)cc2)[C@@H]1CNC(=O)COC	1
SMILES	CD40 NFkB inh
OC(COC(c1ccc(F)cc1)c1ccc(F)cc1)CN1CCCC1 (stereo unspecified)	6
O=C1NCCOCc2cnnn2CC[C@H]1Cc1ccc(F)cc1	-4[25 µM]
Cc1ccc(S(=O)(=O)N2[C@@H]3CNC[C@H]2C3c2ccc(/C=C/c3ccccc3)cc2)cc1 (stereo partly specified)	-15[25 µM]
O=C(C1CCCC1)N1CC(=O)N2[C@H](CO)[C@H](c3ccc(C#CCc4ccccc4)cc3)[C@H]2C1	66*
N#C[C@H]1[C@H](c2ccc(C#Cc3ccc(F)cc3)cc2)[C@H](CO)N1C(=O)C1CCC1	28[25 µM]
COC(=O)C1C(C(=O)OC)C1(c1ccccc1)c1ccccc1 (stereo unspecified)	3
CO[C@@H](CN(C)S(=O)(=O)c1ccc(Cl)cc1)[C@@H](C)CN(Cc1ccccc1Cl)[C@@H](C)CO	14
O=C(Cn1cnnn1)NCCc1ccc(Cl)cc1Cl	8
COc1ccccc1S(=O)(=O)N[C@H]1CC[C@H](CCNC(=O)C2CCCC2)O[C@H]1CO	-5
O=C(C#Cc1ccccc1)c1ccccc1	89*
O=C(c1ccccc1F)N1C[C@@H]2[C@H](c3ccccc31)[C@@H](CO)N2C(=O)Nc1ccccc1	7[25 µM]
O=C(Nc1ccc(F)cc1)N1CCC(c2nc3c(nnn3Cc3cccc(Cl)c3)c(=O)[nH]2)CC1	69*
CO[C@H]1CN(C)C(=O)c2ccc(NC(=O)C3CCCCC3)cc2OC[C@@H](C)N(C)C[C@@H]1C	4
N#C[C@H]1N[C@H](CO)[C@@H]1c1ccc(-c2cccc(F)c2)cc1	10[25 µM]
CO[C@H]1CN(C)C(=O)c2ccc(NS(C)(=O)=O)cc2OC[C@H](C)N(C(=O)C2CCCC2)C[C@@H]1C	-15
CCn1c2ccccc2c2cc(/C=C(/C#N)C(N)=S)ccc21	-5
Cc1nc2nc(C)n(CCN3CCOCC3)c(=O)c2c(-c2cccc([N+](=O)[O-])c2)c1C(=O)CCCCCCCCCCN1CCC(c2ccccc2)(c2ccccc2)CC1	115*
Cc1cccc[n+]1CCCCCCCCCC[n+]1ccccc1C	9
O=C1C(=C(I)I)c2ccccc2-c2ccccc21	106*
CN1CCN(C(=O)[C@H]2[C@H](CO)[C@H]3Cn4c(cccc4=O)[C@@H]2N3Cc2ccncc2)CC1	4[25 µM]
CC1CCN(Cc2nc(Cl)c3c4c(sc3n2)CCC4)CC1	-5
O=C(O)c1cc(-c2ccccc2)c(N2CCOCC2)s1	8
O=C(O)CCC/C=C/CC1COC(C(F)(F)F)OC1c1ccccc1O (stereo unspecified)	-5[25 µM]
CC(=O)N(C)C[C@H]1Oc2ccccc2C(=O)N(C)C[C@H]1C	-2
O=C1CNC[C@@H]2[C@@H](c3ccc(C4=CCCC4)cc3)[C@H](CO)N12	-16[25 µM]
SMILES	CD40 NFkB inh
Cc1ccc(S(=O)(=O)CC(=O)N2CCN(c3ccc([N+](=O)[O-])cc3)CC2)cc1	22
CCCc1cn(CC[C@H]2CC[C@@H](NC(=O)Cc3cccnc3)[C@@H](CO)O2)nn1	-2
COCCNC(=O)C[C@@H]1CC[C@@H]2[C@H](COc3ccc(NS(=O)(=O)c4ccc(Cl)cc4)cc3C(=O)N2C)O1	-7[25 µM]
O=C(C[C@H]1C[C@@H]2c3cc(NC(=O)C4CCOCC4)ccc3O[C@@H]2[C@H](CO)O1)NCCN1CCCCC1	-20[25 µM]
COc1cccc(-c2ccc3c(c2)[C@H]2[C@H](CCN2C(=O)NC2CCCCC2)[C@@H](CO)N3C)c1	14
COC(=O)[C@@H]1[C@@H](CO)[C@@H]2Cn3c(ccc(C4=CCCCC4)c3=O)[C@@H]2N1Cc1ccc2c(c1)OCO2	-4[25 µM]
COc1ccccc1S(=O)(=O)N1[C@@H]2CNC[C@H]1[C@H]2c1ccc(-c2ccccc2C)cc1	15
COc1ccc2c3c(n(C)c2c1)[C@H](CO)N(C(=O)Nc1ccc(F)cc1)CC31CCN(C(=O)c2ccc3c(c2)OCO3)CC1	65*[25 µM]
O=S(=O)(NCCc1nc2ccccc2[nH]1)c1ccccc1	9
C[C@@H]1CN([C@H](C)CO)C(=O)c2c(c3ccccc3n2C)-c2ccccc2CO[C@@H]1CN(C)CC1CCCCC1	4[25 µM]

Bioassay records (PubChem)
